# ± gives the standard deviation of the averaged measurements. Whole data set: some 33,000 sequences, median “E-score (rank enrichment, -0.5 to 0.5)” near -0.0028, cut for the highest 2% near 0.23. This is one part of a sample in which the highest values are shown more often than they occur.
# System: 2Sb-muMax20 (muMax20 with two 1,3-bis(methyl)benzene Cys staples, A13C/A17C and Q88C/A92C, C-terminal Lys)
# Test: PBM 8-mer E-score (E-score (rank enrichment, -0.5 to 0.5)); higher = stronger preferential binding
# Method: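 Protein binding microarray (universal PBM chip covering all 10-mers in fixed probe flanks) with chemically synthesized human Max(13-93) bHLH-LZ analogs (not full-length Max) bearing noncanonical residues (hArg, Tha, Aib, Nle at 65) and aromatic Cys staples. Read-out per 8-mer (and its reverse complement): E-score (rank-based enrichment, -0.5 to 0.5) and Z-score of median probe intensity.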
row,Sequence,PBM 8-mer E-score
1,CATGATAA,0.262 ± 0.004
2,GGAGAGTA,-0.0215 ± 0.08
3,TACCCCCA,-0.0172 ± 0.023
4,ATAACCTG,0.113 ± 0.024
5,ACCCAAAG,0.0519 ± 0.028
6,CTTAATTC,0.173 ± 0.039
7,CCACCCAC,0.239 ± 0.045
8,CCAAACTA,0.234 ± 0.0031
9,CATAGATA,0.277 ± 0.041
10,CCGTGATA,-0.132 ± 0.043
11,AATTAATT,0.167 ± 0.077
12,GATAACCA,0.25 ± 0.0028
13,AATAAACA,0.195 ± 0.025
14,AGCCTATG,-0.168 ± 0.032
15,ATTTGAGA,0.152 ± 0.034
16,TTAGCAAA,0.1884 ± 0.00076
17,CATATATA,0.194 ± 0.0063
18,AGAAATTC,0.0899 ± 0.038
19,GACTTCAA,0.15 ± 0.0026
20,CTACCGAC,-0.0505 ± 0.014
21,TCCCCACA,0.261 ± 0.055
22,TAACTAGA,0.238 ± 0.031

row,Sequence,PBM 8-mer E-score
1,ACTACCCC,0.214 ± 0.047
2,ATTTTCCC,0.17 ± 0.024
3,CGTCCCTC,-0.107 ± 0.023
4,ATAAGTAT,0.125 ± 0.033
5,CCATGTAG,0.172 ± 0.0065
6,CCATGTTA,0.111 ± 0.079
7,ACACGCGG,0.145 ± 0.026
8,CTGTCTCC,-0.098 ± 0.04
9,TCGAAAGA,0.0439 ± 0.024
10,CACATTCC,-0.108 ± 0.075
11,ACAACCAC,0.076 ± 0.093
12,AGCATTAT,0.224 ± 0.0032
13,ATATTATA,0.242 ± 0.052
14,AAACGAAT,0.0979 ± 0.067
15,ATAGATAC,0.239 ± 0.02
16,GCCCCTCA,-0.0171 ± 0.064
17,CATCCATG,-0.0304 ± 0.072
18,CCCACTCG,-0.168 ± 0.084
19,CGACACAA,-0.0479 ± 0.0084
20,CCCCCTAA,-0.037 ± 0.031
21,ATGGGGCG,0.305 ± 0.011
22,CCACCCAA,0.128 ± 0.049

row,Sequence,PBM 8-mer E-score
1,GCGCTGAC,0.0819 ± 0.0047
2,ATTGATTA,0.0825 ± 0.032
3,GCGCGGGA,-0.038 ± 0.036
4,ACAACAAC,0.0959 ± 0.0063
5,GAAACATC,0.0426 ± 0.019
6,TGTGCACA,-0.0483 ± 0.071
7,CCGCCCCA,0.349 ± 0.038
8,TAACGGAA,0.149 ± 0.021
9,AAGTGGGT,0.1 ± 0.0081
10,GAAGGGGC,0.128 ± 0.0016
11,ATATGCCG,-0.076 ± 0.083
12,ATTATTTG,0.197 ± 0.0069
13,ACTGCATG,0.0264 ± 0.067
14,ATTGGGGG,0.0136 ± 0.03
15,ACTTCATA,0.0718 ± 0.0033
16,GGTTCCAC,-0.0645 ± 0.035
17,TATATGAA,0.159 ± 0.022
18,CTGTAATA,0.0526 ± 0.019
19,GTTTACGA,0.233 ± 0.0029
20,ATAATGGA,0.185 ± 0.0033
21,TGGGATAA,0.0797 ± 0.017
22,CCGCACTA,-0.0974 ± 0.0081

row,Sequence,PBM 8-mer E-score
1,AAAGGTTA,0.0976 ± 0.032
2,AGTCGCAT,0.00112 ± 0.0029
3,AACGAGGA,0.239 ± 0.015
4,CCAACAGC,-0.068 ± 0.0017
5,AAAGGGGA,0.101 ± 0.002
6,CACCCCTC,0.278 ± 0.026
7,ATGTAGAA,0.245 ± 0.016
8,TGGTGTAA,0.249 ± 0.037
9,CGCCCCAG,0.0881 ± 0.046
10,CAAATTCC,0.117 ± 0.042
11,GCCACAAA,0.0853 ± 0.099
12,CAGTATTA,0.28 ± 0.02
13,TCCACCCA,0.0351 ± 0.068
14,TATATAAA,0.177 ± 0.052
15,CAACCGCG,0.0452 ± 0.028
16,ATTGAAGC,0.00997 ± 0.0075
17,CAATGCTA,0.00426 ± 0.07
18,GGGTGGGA,0.314 ± 0.026
19,GACATCTA,-0.1 ± 0.066
20,TCCTACGA,-0.0774 ± 0.011
